Data: PubChem BioAssay AID504550 (Sanford-Burnham Center for Chemical Genomics, 2011)
This is one part of the list. Values without a mark were called inactive. Activity calls are given as the source filed them.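 The calls were made as follows: active = mean activation at 20 µM of at least 40%; inactive = the rest.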

Target: Neurotensin receptor type 1 (Homo sapiens) (UniProt P30989)
Test: NTR1 agonists, single-dose retest, confirmation, imaging, U2OS cells, beta-arrestin-GFP, single concentration (AID 504550);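 also: 0% = DMSO without peptide and 100% = 100 nM NTR1 peptide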
Conditions: NTR1-U2OS beta-arrestin-GFP translocation imaging; at 20 µM; hits give high values

Neurotensin receptor type 1 (Homo sapiens), sequence (P30989 whole entry, looked up): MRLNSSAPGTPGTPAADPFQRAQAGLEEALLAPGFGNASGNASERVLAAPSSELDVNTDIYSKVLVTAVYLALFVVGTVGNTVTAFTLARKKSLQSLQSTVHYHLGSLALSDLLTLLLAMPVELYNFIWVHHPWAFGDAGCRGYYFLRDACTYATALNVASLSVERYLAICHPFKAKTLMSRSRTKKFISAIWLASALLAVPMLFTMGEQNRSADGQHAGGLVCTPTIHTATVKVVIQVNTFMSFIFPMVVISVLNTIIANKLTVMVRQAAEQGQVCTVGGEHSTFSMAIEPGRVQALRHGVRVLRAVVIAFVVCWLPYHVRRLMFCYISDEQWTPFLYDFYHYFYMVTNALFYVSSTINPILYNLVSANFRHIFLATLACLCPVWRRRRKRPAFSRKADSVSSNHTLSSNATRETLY

| Compound | activation |
| --- | --- |
| Cc1cccc(-n2c(SCC(N)=O)nc3c(c2=O)C2(CCCCC2)Cc2ccccc2-3)c1 | 22.7% |
| CC(C)(C)OC(=O)N1CCC(NC(=O)c2[nH]cnc2C(=O)N[C@@H](Cc2ccccc2)C(=O)OCc2ccccc2)CC1 | 51.5% (active) |
| O=C(N/N=C/c1c(Cl)[nH]c2ccccc12)c1sc2ccccc2c1Cl | 21.7% |
| CC(C)Cn1c(N)c(C(=O)NCc2cccs2)c2nc3ccccc3nc21 | 21% |
| CCCCNc1c(-c2cccc(Sc3ccc(OC)cc3)c2)nc2ccccn12 | 68.2% (active) |
| COc1ccc(C(C[N+](=O)[O-])n2nc(C)cc2C)cc1 (stereo not given) | 52.4% (active) |
| CC(C)Oc1c(Br)cc(Br)cc1/C=N/NC(N)=S | 26.4% |
| CCOC(=O)CSC1=C(C#N)C(c2ccco2)C(C(=O)OCc2ccccc2)=C(C)N1 (stereo not given) | 7.17% |
| CC(C)c1ccccc1OCC(O)CN(CC(O)COc1cccc2ccccc12)C(C)C (stereo not given) | 15.3% |
| Cc1cccc(-c2nc(Nc3ccc(O)cc3)c3ccccc3n2)c1 | 31.3% |
| O=C(/C=C/c1ccc(Cl)c([N+](=O)[O-])c1)c1cccnc1 | 49.5% (active) |
| O=C(N/N=C/c1ccc(OC(=O)c2ccccc2Cl)cc1)c1ccc(O)cc1 | 50.1% (active) |
| OC(CN=c1sc2ccccc2n1CC(O)COc1ccccc1)COc1ccccc1 (stereo not given) | 18.2% |
| O=C(/C(=C/c1cccc(Cl)c1)c1nc2ccccc2[nH]1)c1ccccc1 | 62.5% (active) |
| Cc1ccc(NC(=O)COc2coc(CN3CCc4ccccc4C3)cc2=O)cc1Cl | -2.38% |
| CCCCCCCCCCOC(=O)Cn1c(COc2cccc(OC)c2)[n+](C)c2ccccc21 | 71.8% (active) |
| Nc1nc(Nc2ccccc2F)nc(NC2CCCCC2)c1[N+](=O)[O-] | 13.2% |
| COc1cccc(/C=N/Nc2cc(C)nc(-c3ccccc3O)n2)c1O | 36.7% |
| O=c1oc2ccccc2cc1-c1csc(Nc2ccc(O)cc2)n1 | 10.5% |
| CN1/C(=C\C(=O)c2oc3ccccc3c2N)C(C)(C)c2ccccc21 | 15% |
